Source: PubChem (The Scripps Research Institute Molecular Screening Center)
LEDGF integ inh = blocks HIV-1 LEDGF/p75-dependent DNA integration; TR-FRET IN-LEDGF/p75 DNA integration, Eu/Cy5; inhibition, % at 3.7 µM; hit rate 0.64% among 370,000; AID 743269;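 active = inhibition above the screen-wide mean plus 3 SD, cut at about 13% in these data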;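 note: signal is the Cy5 over europium emission ratio at 671 and 618 nm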
UHRF1 MBD2 ctr = UHRF1 methyl-DNA binding inhibition. Q96T88. inhibition, % at 4.4 µM. UHRF1 binding to methylated oligo, TR-FRET. hit rate 0.75% among 370,000; in the data active = inhibition above about 21%;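 note: UHRF1 SRA domain binding a hemimethylated CpG hairpin DNA probe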
MBD2 DNA inh = inhibitors of human MBD2 binding to methylated oligonucleotide. TR-FRET. inhibition, % at 4.4 µM. hit rate 0.31% among 370,000. AID 686964; in the data active = inhibition above about 13%
TCR CD3 inh = inhibitors of human TCR-CD3 interaction. TAMRA-labeled TCR probe fluorescence, biochemical. inhibition, % at 9.4 µM. hit rate 0.37% among 360,000. AID 651800; in the data active = inhibition above about 19%;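 note: recombinant mutant TCR 2C K166C tagged with TAMRA read by polarization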
Rin1 Abl inh = blocks binding of human Rin1 to Abl | P00519+Q13671 | TR-FRET Rin1/Abl binding, biochemical | inhibition, % at 7.35 µM | hit rate 0.4% among 360,000; in the data active = inhibition above about 5%, passing the limit was not always enough
IN multimer up = counter-screen for LEDGF/p75 integration inhibitors: HIV-1 integrase multimerization activators; shares compounds with LEDGF integ inh; TR-FRET HIV-1 integrase multimerization, biochemical; activation, % at 7.7 µM; hit rate 17% among 2,000; in the data active = activation above about 8.9%
TR-FRET interf = TR-FRET optical interference, LEDGF/p75 integration counter-screen. inhibition, % at 7.7 µM. shares compounds with LEDGF integ inh. 2,000 tested, under 10 active. AID 1053135. TR-FRET optical interference counterscreen, HIV-1 IN multimerization;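 active = inhibition above the mean over all tested compounds plus 3 SD, which no compound reached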
LEDGF integ conf = confirmation of HIV-1 LEDGF/p75-dependent integration inhibitors. shares compounds with LEDGF integ inh. TR-FRET LEDGF/p75-dependent HIV-1 integration, biochemical. inhibition, % at 3.7 µM. hit rate 36% among 2,000. AID 1053136; in the data active = inhibition above about 14%
Numbers stand for hits; - = inactive; . = not tested or not shown. The list is not random: actives were taken first. Their share in the collection is about 2%.

SMILES	LEDGF integ inh	UHRF1 MBD2 ctr	MBD2 DNA inh	TCR CD3 inh	Rin1 Abl inh	IN multimer up	TR-FRET interf	LEDGF integ conf
Cc1c(Cl)cccc1NS(=O)(=O)c1c(C(=O)N2CCOCC2)c(C)n(C)c1C	-	-	-	-	-	.	.	.
CCc1nnc(N/N=C/c2ccccc2Cl)n1N	46	-	-	-	-	-	-	-
CCOc1cccc(=O)c2c(C)n(C)c(C)c12	14	-	-	-	-	-	-	-
Cc1c(OC(C(=O)O)c2ccccc2)ccc2c3c(c(=O)oc12)CCC3 (stereo not drawn)	-	-	-	-	-	.	.	.
Oc1cccc(/C=N/N=C/c2cccc(O)c2O)c1O	27	-	-	-	-	-	-	73
CC(C)C1NC2(C(=O)c3ccccc3C2=O)C2C(=O)N(c3ccc(F)cc3)C(=O)C12 (stereo not drawn)	38.8	-	-	-	-	-	-	-
COc1cccc2sc3ccc(NCCC4CCCN4C)cc3c(=O)c12 (stereo not drawn)	-	-	-	-	-	.	.	.
COc1ccc(Cc2c(C3CCCCC3)nc3cc(C)c(Br)c(C)n23)c(C)c1	-	-	-	-	.	.	.	.
C=CCN1CCc2nc(N)sc2CC1	14	-	-	-	-	-	-	-
OCCOCCN1CCN(C2=Nc3ccccc3Sc3ccccc32)CC1	-	-	-	-	-	.	.	.
Cc1noc(C)c1C(=O)NCc1ccco1	-	-	-	-	-	.	.	.
CC(N=Cc1cccc(O)c1O)c1ccccc1 (stereo not drawn)	.	.	.	.	-	.	.	.
CC(=O)OC[C@]12CC[C@H]3[C@@](C)(CC[C@H]4C(C)(C)CCC[C@]34C)[C@@H]1CC(C1=CC(=O)OC1O)O2 (stereo partly drawn)	20	-	-	-	-	-	-	63
CCCC(=Nc1ccccc1)C1=C(O)C(C(=O)OC)C(C)(C)CC1=O (stereo not drawn)	-	-	-	-	-	.	.	.
CCN(CC)c1ccc(N=Cc2cc(Br)ccc2O)cc1	24	-	-	-	-	-	-	-
CCOC(=O)c1ccc(N2C(=O)c3n[nH]c(C)c3C2c2ccco2)cc1 (stereo not drawn)	-	-	-	-	-	.	.	.
O=C(CN1C(=O)N/C(=C\c2ccccc2OCc2ccc(C(=O)O)cc2)C1=O)Nc1ccc(F)cc1	-	-	-	-	-	.	.	.
COc1cccc(/C=N/Nc2nnc(C)n2N)c1OCc1ccccc1Cl	41	-	-	-	-	-	-	-
O=C(COC(=O)c1cc(S(=O)(=O)N2CCOCC2)ccc1Cl)NC1CCCCC1	19.3	-	-	-	-	-	-	-
COc1cccc(-c2nnc(NC(=O)CCS(=O)(=O)c3ccc(F)cc3)o2)c1	15	-	-	-	-	-	-	-
Cn1c(NC(=O)c2ccccc2)nc(Cc2ccccc2)c1Cc1ccccc1	25	-	-	.	.	-	-	27
O=[N+]([O-])c1ccc(N=Nc2ccc(O)cc2O)cc1	-	-	-	-	-	.	.	.
CC(=O)N(CN1C(=O)c2ccccc2C1=O)c1cccc(C)c1	-	-	-	-	-	.	.	.
Cc1ccc(N=Cc2cccc(O)c2O)c(C)c1	31	-	-	-	-	-	-	75
O=[N+]([O-])c1cc2ccccc2c(O)c1O	18	-	-	-	-	-	-	30
SMILES	LEDGF integ inh	UHRF1 MBD2 ctr	MBD2 DNA inh	TCR CD3 inh	Rin1 Abl inh	IN multimer up	TR-FRET interf	LEDGF integ conf
Cc1ccc2c(c1)-c1c(cnn1CC(=O)NCCc1ccccc1F)CO2	-	-	-	.	.	.	.	.
CN1CCN(C(c2ccc(Br)cc2)c2cc(Cl)c3cccnc3c2O)CC1 (stereo not drawn)	40	-	-	-	-	-	-	-
COC(=O)c1nc(-c2ccccc2)nc(-c2ccccc2)c1C(=O)OC	-	-	-	-	-	.	.	.
Clc1ccc(-c2cc(-c3nnc4sc(Cc5cccs5)nn34)[nH]n2)cc1	-	-	-	.	.	.	.	.
Clc1cccc(C2CCN(Cc3nc(CC4CC4)no3)C2)c1 (stereo not drawn)	35	-	-	-	-	-	-	-
CCC(=O)Nc1c(C#N)c2nc3ccccc3nc2n1-c1ccc(C)cc1	-	-	-	-	-	.	.	.
NC(=O)c1ccc(NC(=O)COC(=O)CC2CC3CCC2C3)cc1 (stereo not drawn)	-	-	-	-	-	.	.	.
COc1cc(C2C(C#N)=C(N)Oc3cc(C)oc(=O)c32)cc2c1OCO2 (stereo not drawn)	20	42	-	-	-	-	-	14
Cc1ccccc1-c1nc(CS(=O)CC(=O)NCc2ccccc2)c(C)o1 (stereo not drawn)	-	-	-	-	-	.	.	.
O=C(/C=C/c1ccco1)Nc1nc(-c2ccccn2)cs1	16	-	-	-	-	-	-	16
Cc1ccc(/C=N/Nc2nncn2N)cc1	65.3	-	-	-	-	-	-	-
N#CC1=C(N)Oc2cc(Nc3ccccc3)ccc2C1c1ccncc1 (stereo not drawn)	-	-	-	-	-	.	.	.
Cc1ccc(C2C(C#N)=C(N)Oc3cc4c(cc32)OCO4)cc1 (stereo not drawn)	-	-	-	-	-	.	.	.
COc1cc(-c2cccs2)cc(=O)c2c(C)oc(C)c12	16.9	-	-	-	-	-	-	-
CCOC(=O)c1cnc2ccc(C)cc2c1NCCN1CCOCC1	44	-	-	-	-	-	-	-
Cc1cccc(N(Cc2ccccc2)C(=O)c2cc(S(=O)(=O)N3CCOCC3)ccc2Cl)c1	-	-	-	-	-	.	.	.
COc1ccc(OC)c(NC(=O)COC(=O)/C=C/c2ccccc2Cl)c1	-	-	-	-	-	.	.	.
CCOc1ncccc1C(=O)Nc1ccc(F)c(F)c1	-	-	-	-	-	.	.	.
CCOC(=O)C1=C(O)/C(=C\c2ccc(CNS(=O)(=O)c3ccc(Br)cc3)o2)N=C1C	22	-	-	-	-	-	-	-
CCOC(=O)[C@]12CCCCC/C=C\1N(Cc1ccc(OC)cc1)C(=O)[C@H]2CC(=O)NCc1cccs1	-	-	-	.	.	.	.	.
CCOC(=O)C1=C(C)NC(=O)NC1c1c(C)nn(-c2ccccc2)c1Cl (stereo not drawn)	-	-	-	-	-	.	.	.
CC(C)C(NS(=O)(=O)c1cccc2nsnc12)C(=O)N1CCCCC1 (stereo not drawn)	-	-	-	-	-	.	.	.
Cc1cccc(-n2c(SC(C)C(=O)O)nc3sc4c(c3c2=O)CCCC4)c1 (stereo not drawn)	-	-	-	-	-	.	.	.
CC(=O)c1ccc(NC(=O)CSc2nnc(-c3ccco3)c(-c3ccco3)n2)cc1	35	-	-	-	-	12	-	45
O=S1(=O)N[C@H](c2ccccc2)COc2cc(Br)ccc21	-	-	-	-	.	.	.	.
